{"source": "PubChem BioAssay (Tox21)", "note": "Inconclusive results are not listed. Where a call stands in place of a potency, no number is given. Active and inactive are the calls of the source. The call rests on the fitted dose curve."}
{"target": "Vitamin D3 receptor (Homo sapiens) (UniProt P11473)", "sequence (P11473 whole entry, looked up)": "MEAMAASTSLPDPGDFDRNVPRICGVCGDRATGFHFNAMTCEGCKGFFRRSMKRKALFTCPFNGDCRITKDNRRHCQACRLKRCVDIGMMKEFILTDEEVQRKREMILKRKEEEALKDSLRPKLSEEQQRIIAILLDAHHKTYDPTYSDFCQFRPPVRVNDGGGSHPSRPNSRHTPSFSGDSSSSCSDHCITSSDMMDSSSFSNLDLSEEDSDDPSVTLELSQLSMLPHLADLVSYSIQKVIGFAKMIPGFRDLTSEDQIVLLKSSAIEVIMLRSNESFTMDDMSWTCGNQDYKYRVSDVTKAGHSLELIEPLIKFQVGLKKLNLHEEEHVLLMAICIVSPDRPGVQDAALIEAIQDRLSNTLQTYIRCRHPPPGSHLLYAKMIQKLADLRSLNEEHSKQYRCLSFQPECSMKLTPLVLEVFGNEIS", "experiment": "qHTS assay to identify small molecule agonists of the vitamin D receptor (VDR) signaling pathway (AID 743222)", "conditions": "HEK293T VDR-UAS-bla, beta-lactamase FRET ratio, 16 h; series mostly up to 63.5 µM; activation: at the top concentration", "source_text": "National Center for Advancing Translational Sciences [NCATS]\nNIH Chemical Genomics Center [NCGC]\nU.S. Environmental Protection Agency [EPA]\nNational Institutes of Environmental Health Sciences [NIEHS]\nNational Toxicology Program [NTP]\nU.S. Food and Drug Administration [FDA]\nThe vitamin D receptor (VDR), a member of nuclear hormone receptor superfamily, plays a critical role in calcium homeostasis and bone metabolism. It is also involved in cell differentiation and growth, and thrombogenicity.\nTox21 Assay Protocol Summary:\nVDR-bla cells were dispensed at 2,000 cells/6 uL/well into black wall/clear-bottom 1536-well plates using a Multidrop Combi (Thermo Fisher Scientific, Waltham, MA) dispenser. After the assay plates were incubated at a 37C and 5% CO2 for 4 h, 23 nL of compounds dissolved in DMSO, positive controls or DMSO only was transferred to the assay plate by a Pintool station (Kalypsys, San Diego, CA). The plates were incubated at 37C and 5% CO2 for 16 h. After 1 uL of LiveBLAzerTM B/G FRET substrate was added using a Bioraptr Flying Reagent Dispenser (FRD) workstation (Beckman Coulter, Indianapolis, IN, USA), the plates were incubated at room temperature for 2 h, and fluorescence intensity was measured by an Envision plate reader (PerkinElmer, Shelton, CT)."}
{"smiles": "CC1(C)CC(N=C=O)CC(C)(CN=C=O)C1", "note": "(stereo not given)", "activation": "-13% (inactive)"}
{"smiles": "Oc1c(Cl)cc(Cl)c(Cl)c1Cl", "Potency": "inactive"}
{"smiles": "CC(C)(N=C=O)c1cccc(C(C)(C)N=C=O)c1", "Potency": "inactive"}
{"smiles": "CCc1ccc(O)cc1", "Potency": "inactive"}
{"smiles": "CCCCCCCCC", "Potency": "inactive"}
{"smiles": "CNC[C@H](O)[C@@H](O)[C@H](O)[C@H](O)CO", "Potency": "inactive"}
{"smiles": "CC(C)(C)C1CCC(O)CC1", "note": "(stereo not given)", "Potency": "inactive"}
{"smiles": "ClC1=C(Cl)C(Cl)(Cl)C(Cl)=C1Cl", "Potency": "inactive"}
{"smiles": "NCCc1ccc(O)c(O)c1", "Potency": "inactive"}
{"smiles": "O=C1O[C@H](CO)[C@@H](O)[C@H](O)[C@H]1O", "Potency": "inactive"}
{"smiles": "CCCCNC(N)=O", "Potency": "inactive"}
{"smiles": "OCCOCCOCCOCCO", "Potency": "inactive"}
{"smiles": "CN(C)c1cccc(O)c1", "Potency": "inactive"}
{"smiles": "Cc1cc(=O)[nH]c(C(C)C)n1", "Potency": "inactive"}
{"smiles": "CCCCOCCOCCOC(=O)CCCCC(=O)OCCOCCOCCCC", "Potency": "inactive"}
{"smiles": "CCCCCCCCCC(=O)O", "Potency": "inactive"}
{"smiles": "O=C(O)c1ccc([N+](=O)[O-])cc1", "Potency": "inactive"}
{"smiles": "Cn1c([N+](=O)[O-])cnc1COC(N)=O", "Potency": "inactive"}
{"smiles": "Cc1ccc(C)c(C)c1", "Potency": "inactive"}
{"smiles": "O=C1CCCCC1", "Potency": "inactive"}
{"smiles": "CCCCCCOC(C)=O", "Potency": "inactive"}
{"smiles": "Oc1ccc2ccccc2c1", "Potency": "inactive"}
{"smiles": "NC(=O)NNc1ccccc1", "Potency": "inactive"}
{"smiles": "CC[Si](OC(C)=O)(OC(C)=O)OC(C)=O", "Potency": "inactive"}
{"smiles": "Cc1ccc(C(=O)O)o1", "activation": "0.866% [at 81.1 µM] (inactive)"}
{"smiles": "Nc1c(S(=O)(=O)O)cc(Br)c2c1C(=O)c1ccccc1C2=O", "Potency": "inactive"}
{"smiles": "NC(=O)/N=N/C(N)=O", "Potency": "inactive"}
{"smiles": "C/C=C(C)/C=C/C=C(C)C", "Potency": "inactive"}
{"smiles": "COCC(=O)O", "Potency": "inactive"}
{"smiles": "Oc1ccc(OCc2ccccc2)cc1", "activation": "-2.33% (inactive)"}
{"smiles": "OC[C@@H](O)[C@H](O)[C@H](O)[C@@H](O)CO", "Potency": "inactive"}
{"smiles": "O=C(O)c1cc(-c2ccccc2)nc2ccccc12", "activation": "14% (inactive)"}
{"smiles": "CCOC(=O)/C=C\\C(=O)OCC", "Potency": "inactive"}
{"smiles": "C=C(C)C(=O)OCCCCCC", "activation": "-3.36% (inactive)"}
{"smiles": "C=CC(=O)OCCCCCCCC(C)C", "Potency": "inactive"}
{"smiles": "OCC1CCCO1", "note": "(stereo not given)", "activation": "10.3% (inactive)"}
{"smiles": "Nc1cc(-c2ccncc2)c[nH]c1=O", "activation": "-0.186% (inactive)"}
{"smiles": "c1ccc2ccccc2c1", "Potency": "inactive"}
{"smiles": "OC1CCCC1", "Potency": "inactive"}
{"smiles": "CCCCC(CC)COC(C)=O", "note": "(stereo not given)", "Potency": "inactive"}
